This note sets out measurements from PubChem BioAssay (NCATS).

Assay [1] is described as follows: Cell Viability - LYMP2-024 (AID 988).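 Also: plate controls were DMSO only for no effect and 92 µM tetraoctylammonium bromide for full effect; nearly all actives have a fitted effect of over 60% in size.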 The essentials: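 Human lymphoblastoid cells (2500/well) in complete medium were preincubated 5 hr at 37 C, then exposed to compounds for 24 hr at 37 C. Intracellular ATP was read by CellTiter-Glo luminescence; AC50 from Hill-equation fits of concentration-response data.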
A short description of assay [2]: Cell Viability - LYMP2-026 (AID 989). Also: % is scaled to controls: 0 for no effect and ±100 for the full control effect; nearly all actives have a fitted effect of over 50% in size. The essentials: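 Human lymphoblastoid cells (2500/well) in complete medium were preincubated 5 hr at 37 C, then exposed to compounds for 24 hr at 37 C. Cellular ATP was read by CellTiter-Glo luminescence; AC50 from Hill-equation fits of concentration-response data.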
The target in assay [3] is Alpha-galactosidase A (Homo sapiens) (UniProt P06280). In words: Counterscreen for Glucocerebrosidase Inhibitors: qHTS Assay for Human alpha-Galactosidase at pH 4.5 (AID 992). Also: 0% is about no effect. The essentials: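 Read-out is 4-methylumbelliferone fluorescence (365 nm excitation, 440 nm emission) after a pH 10 NaOH/glycine stop. Reactions held 2 nM enzyme and 80 uM substrate at pH 4.5 for 20 min at room temperature.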
Sequence of Alpha-galactosidase A (Homo sapiens) (P06280 whole entry, looked up): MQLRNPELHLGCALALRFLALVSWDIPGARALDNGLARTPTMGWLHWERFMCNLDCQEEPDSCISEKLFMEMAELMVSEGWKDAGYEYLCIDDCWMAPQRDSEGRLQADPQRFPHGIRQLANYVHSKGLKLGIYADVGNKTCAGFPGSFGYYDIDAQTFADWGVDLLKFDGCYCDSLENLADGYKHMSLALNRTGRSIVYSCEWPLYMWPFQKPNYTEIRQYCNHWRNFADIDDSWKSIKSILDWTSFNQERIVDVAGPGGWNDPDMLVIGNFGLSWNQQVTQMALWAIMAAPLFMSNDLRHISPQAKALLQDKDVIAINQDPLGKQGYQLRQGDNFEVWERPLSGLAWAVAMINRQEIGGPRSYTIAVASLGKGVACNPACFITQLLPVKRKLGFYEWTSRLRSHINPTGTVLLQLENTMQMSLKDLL

A short description of assay [4]: Cell Viability - LYMP1-002 - Assay at 24 hr (AID 993). Also: % is scaled to controls: 0 for no effect and ±100 for the full control effect. The essentials: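 Human lymphoblastoid LYMP1-002 cells, 2500/well in complete medium, were treated with compounds for 24 h at 37 C; intracellular ATP was read by CellTiter-Glo luminescence. AC50 values came from Hill-equation fits of qHTS concentration-response data.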
Assay [5] in a line: Cell Viability - LYMP1-002 - Assay at 40 hr (AID 994).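 Also: 0% = DMSO only and full inhibition = 92 µM tetraoctylammonium bromide; nearly all actives have a fitted effect of over 60% in size.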 The essentials: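 Human lymphoblastoid cells, 2500/well in complete medium, were preincubated 5 hr at 37 C, then exposed to compounds for 40 hr at 37 C. Intracellular ATP was read by CellTiter-Glo luminescence after 30 min at room temperature; AC50 from Hill-equation fits.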
Assay [6] deals with alpha-glucosidase (Oryza sativa, rice) (UniProt Q653V4). Nature of the assay: Counterscreen for Glucocerebrosidase Inhibitors: qHTS Assay for Rice alpha-Glucosidase at pH 5.0 (AID 997).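 Also: 0% = full activity with enzyme and -100% = basal without enzyme.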 The essentials:
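Rice alpha-glucosidase (4 nM final) with 400 uM 4-methylumbelliferyl-alpha-D-glucopyranoside in citrate buffer pH 5.0, 20 min at room temperature, stopped at pH 10; fluorescence 365/440 nm, compounds 0.7 nM–77 uM, AC50 from Hill fits.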

Assay [7] can be described thus: qHTS Assay for Lipid Storage Modulators (AID 1519; calls by dose curve; as to activity change, negative = inhibition: % is scaled to controls: 0 for no effect and ±100 for the full control effect). To be noted: Drosophila S3 cells, BODIPY lipid droplet/cell ratio, laser cytometry, cells loaded with oleic acid. The essentials:
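Cells seeded at 5,000 per well were treated with compounds over a concentration series and loaded with oleic acid (400 uM, as added). Lipid droplet fluorescence (488 nm excitation, 500-530 nm channel) was read by laser-scanning cytometry and normalized to 20 uM Triacsin C.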

In assay [8] the target is DNA repair nuclease/redox regulator APEX1 (Homo sapiens) (UniProt P27695). In words: qHTS Validation Assay for Inhibitors of the Human Apurinic/apyrimidinic Endonuclease 1 (APE1) (AID 1705;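 also: TAMRA fluorescence gain over two minutes as APE1 cuts a quenched THF abasic duplex; % is scaled to controls: 0 for no effect and ±100 for the full control effect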). The essentials:
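Substrate: 50 nM final fluorophore/quencher THF-abasic duplex. Enzyme preincubated with compounds 15 min, RT. Progress derived from fluorescence difference, third minus first kinetic read.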

Assay [9] can be described thus: Counterscreen for APE1 Inhibitors: Fluorescent Dye Displacement Validation Assay (AID 1707).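 Also: plate controls were ThO with dsDNA and no compound for no effect and ThO without dsDNA for full effect.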 The essentials: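 ThO 250 nM + dsDNA 50 nM (THF abasic site, 5'-TAMRA), Tris-HCl pH7.5/50mM NaCl/2 mM MgCl2/0.01% Tween-20; compounds pin-transferred; ex 480/em 540 nm endpoint. Neutral = no compound; no-DNA ThO wells = negative control.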
Where [10] appears, read: measured here: cell count channel max response.
The mark [11] stands for this setting: measured here: lipid channel max response.

Several values for one entry are separate records, joined by “and”; a condition that tells them apart may be missing. Identical values can stand only once. Records with an inconclusive call do not appear. Activity calls are given as the source filed them. Unless noted, calls follow the shape of the dose curve; as a rule, active = well fitted curve in the direction sought with a large enough effect; inconclusive = small, poorly fitted or top-dose-only effect, or another doubt; inactive = no such curve, though single readings can be large; an effect the other way counts as inactive or inconclusive.

Sequence of DNA repair nuclease/redox regulator APEX1 (Homo sapiens) (P27695 whole entry, looked up): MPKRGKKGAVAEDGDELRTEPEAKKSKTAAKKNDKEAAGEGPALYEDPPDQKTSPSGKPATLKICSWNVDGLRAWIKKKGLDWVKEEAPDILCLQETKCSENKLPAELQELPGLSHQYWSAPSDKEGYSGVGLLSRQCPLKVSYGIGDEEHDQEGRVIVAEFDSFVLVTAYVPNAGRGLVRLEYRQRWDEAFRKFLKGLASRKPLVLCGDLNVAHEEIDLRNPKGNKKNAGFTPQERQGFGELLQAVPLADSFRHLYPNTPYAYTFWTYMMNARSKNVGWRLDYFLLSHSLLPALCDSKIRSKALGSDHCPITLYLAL

`COc1ccc(CN(CCN(C)C)c2ccccn2)cc1`: the Potency entry in assay [1], in assay [5] and in assay [8] was “inactive” throughout. For the same molecule, the call in assay [2], in assay [3], in assay [4], in assay [6] and in [9] was inactive. The activity change, negative = inhibition was 1.57% (inactive) in assay [7] (at 25.7 µM (top of the series)); 2.66% (inactive) and 4.86% (inactive) and -0.667% (inactive) in assay [7] (at 57.5 µM (top of the series)). Further, in assay [7] (setting [10]), the max response was 5.42% [middle of 4 runs].
Turning to `CCN1CCc2nc(N)oc2CC1`, the result in assay [3], in assay [6] and in assay [9] was inactive. In addition, the activity change, negative = inhibition in assay [7] (at 57.5 µM (top of the series)) is 0.659% (inactive). The max response was -8.22% in assay [7] (setting [10]) and -7.55% in assay [7] (setting [11]). The Potency entry in assay [8] is “inactive”.
In the case of `CC(C)[N+](C)(CCOC(=O)C1c2ccccc2Oc2ccccc21)C(C)C`, the molecule was called inactive in assay [3], in assay [6] and in assay [9]. For the same molecule, in assay [7] (at 25.7 µM (top of the series)), the activity change, negative = inhibition is 0.9% (inactive). Further, the max response was -9.66% in assay [7] (setting [10]) and -8.2% in assay [7] (setting [11]).
In the case of `NC/C=C/C(=O)O`, in [7] (at 57.5 µM (top of the series)), the activity change, negative = inhibition is 6.98% (inactive). Also, the max response in assay [7] (setting [10]) stood at 5.6%; in assay [7] (setting [11]), 13.9%. Further, the Potency result in [8] is “inactive”. The result in assay [9] was inactive.
On to `Cc1scc2c1N(C(=O)CN1CCN(C)CC1)c1ccccc1NC2=O`, for which the outcome in assay [3], in assay [6] and in [9] was inactive. The activity change, negative = inhibition in assay [7] (at 25.7 µM (top of the series)) was -2.57% (inactive); in [7] (at 57.5 µM (top of the series)), 0.86% (inactive) and 1.7% (inactive) and 0.0907% (inactive). Moreover, in assay [7] (setting [10]), the max response is -8.48% [middle of 4 runs]. For the same molecule, the Potency entry in assay [8] is “inactive”.
With `C[N+](C)(C)CCCCCCCCCC[N+](C)(C)C`, the molecule was classed as inactive in assay [3], in assay [6] and in assay [9]. Also, in [7] (at 25.7 µM (top of the series)), the activity change, negative = inhibition is -3.64% (inactive). For the same molecule, the values for the max response in assay [7] (setting [10]) and in assay [7] (setting [11]) were -13.2% and -14.8%, respectively.
On to `C[C@]12CCC(=O)C=C1CC[C@@H]1[C@@H]2CC[C@@]2(C)[C@H]1CC[C@]2(O)C(=O)CO`, for which the outcome in [3], in assay [6] and in assay [9] was inactive. Further, the activity change, negative = inhibition in assay [7] (at 57.5 µM (top of the series)) was -0.711% (inactive). For the same molecule, the max response came out at 15.6% in assay [7] (setting [10]) and 12.1% in assay [7] (setting [11]). Moreover, the Potency entry in assay [8] was “inactive”.
`CCNC(=O)N1CCN(CCCC(c2ccc(F)cc2)c2ccc(F)cc2)CC1`: the call in assay [3], in assay [6] and in assay [9] was inactive. Moreover, the activity change, negative = inhibition in assay [7] (at 57.5 µM (top of the series)) was -0.161% (inactive). The results for the max response in assay [7] (setting [10]) and in assay [7] (setting [11]) were -45.7% and -48.7%, respectively. In [8], the Potency entry is “inactive”.
For `O=c1[nH]c(=O)n([C@H]2C[C@H](O)[C@@H](CO)O2)cc1Br`, the Potency result in [1], in [5] and in [8] was “inactive” throughout. The molecule was classed as inactive in [2], in assay [3], in assay [4], in assay [6] and in assay [9]. In addition, the activity change, negative = inhibition in [7] (at 57.5 µM (top of the series)) was -1.72% (inactive) and -8.79% (inactive). The max response in [7] (setting [10]) was 5.46% and -18.7%; in [7] (setting [11]), 1.8% and -25.8%.
`Cc1ccc(/C(=C\CN2CCCC2)c2ccccn2)cc1`: the activity change, negative = inhibition in assay [7] (at 57.5 µM (top of the series)) is 3.64% (inactive) and 0.151% (inactive). Besides, the max response in assay [7] (setting [10]) was 7.98% and 15.3%; in assay [7] (setting [11]) it was 14.1% and 15.5%. For the same molecule, the Potency result in assay [8] was “inactive”. Moreover, the outcome in assay [9] was inactive.
Take `CN1CCN(CC(=O)N2c3ccccc3C(=O)Nc3cccnc32)CC1`: the result in assay [3], in assay [6] and in assay [9] was inactive. In addition, the activity change, negative = inhibition is 1.33% (inactive) in assay [7] (at 25.7 µM (top of the series)); 2.91% (inactive) and 6.38% (inactive) and 1.02% (inactive) in [7] (at 57.5 µM (top of the series)). For the same molecule, the Potency result in assay [8] was “inactive”.
On to `NC(=Nc1ccccc1)Nc1ccccc1`, for which the molecule was classed as inactive in assay [2] and in [4].
Turning to `CCCCOCCOCCOCc1cc2c(cc1CCC)OCO2`, the molecule was called inactive in [2] and in assay [4].
